High-throughput results from PubChem.
A selection follows.
aSyn 5UTR act: Activators via SNCA 5'UTR binding, MLPCN. alpha-synuclein 5'UTR reporter, activators screen. AID 1814. 300,000 compounds, 7.1% hits. activity score, % (tested at 7.5 µM), hits read low; in the data active = activity score below about -60%
Of the large screens only hits and unclear results are named; the others gave an inactive call.

O=C(Nc1ccc(Br)cn1)c1ccc(Br)s1	aSyn 5UTR act -198.5
Cc1cc(C)cc(NC(=O)C(=O)NCCCN2CCCC2=O)c1	aSyn 5UTR act -106
O=C(c1ccccc1)c1cccc(NC(=O)c2ccco2)c1	aSyn 5UTR act -120.4
CCOc1ccc(/C=N/Nc2nc(C)cs2)c(O)c1	aSyn 5UTR act -260
Cc1nc(-c2ccc(NC(=O)CC(C)C)cc2)cs1	aSyn 5UTR act -143.3
Cc1ccc(NC(=O)c2ccc3ncsc3c2)cc1S(=O)(=O)N(C)C	aSyn 5UTR act -148.4
Cc1nn2c(nc(N3CCCCC3)c3ccccc32)c1C=O	none
Cc1ccc(-c2cc(=O)c3cc(Cl)ccc3[nH]2)cc1	aSyn 5UTR act -92.3
COc1cccc(-c2nnc(Nc3nc4c(F)cccc4s3)o2)c1	aSyn 5UTR act -145
CCc1nc2cc3sc(CC)nc3cc2s1	aSyn 5UTR act -133
Cc1ccc(Oc2nccc(-c3ccc(Cl)cc3)n2)cc1	aSyn 5UTR act -67
Cc1cccc(-c2noc(C3CCCCC3)n2)c1	aSyn 5UTR act -150
CN(C)c1ccc(N=Nc2cccc(F)c2)cc1	aSyn 5UTR act -106.5
Cc1ccc(C(=O)CN2C(=O)NC3(CCCCCC3)C2=O)c(C)c1	aSyn 5UTR act -131.7
CCCOc1ccc(-c2cc(C(=O)NCC3CCCO3)c3ccccc3n2)cc1 (stereo not given)	aSyn 5UTR act -73
c1ccc(-c2noc(-c3ccc4ccccc4c3)n2)nc1	none
COc1ccc(OCc2cc(C(=O)NCCc3ccccc3)no2)c(Cl)c1	aSyn 5UTR act -95
COc1ccc(C(=O)O/N=C(\N)c2ccc(OC)c(OC)c2)cc1	aSyn 5UTR act -139
CC(=O)Nc1ccc(N/C=C/C(=O)c2ccc(C)cc2)cc1	aSyn 5UTR act -74
CCOc1ccc(-c2ccc(/C=C3/C(=N)N4C=CSC4=NC3=O)o2)c([N+](=O)[O-])c1	aSyn 5UTR act -72
Cc1cc(C(=O)CSc2nncs2)c(C)n1-c1ccc2c(c1)OCO2	aSyn 5UTR act -153
O=[N+]([O-])c1ccc(O)c(C=Nc2ccc3nc(-c4ccccc4)[nH]c3c2)c1	aSyn 5UTR act -166
Cn1nnnc1SCC(=O)Nc1nc2c(s1)CCCC2	aSyn 5UTR act -102
O=C(CSc1ccc(-c2cccs2)nn1)N1CCCCCC1	aSyn 5UTR act -71
Oc1c(N=Nc2ccccc2)sc2ccccc12	aSyn 5UTR act -192
Clc1ccc(OCc2nnc(-c3ccccc3Br)o2)c(Cl)c1	aSyn 5UTR act -144
Nc1ccc(C(=O)Nc2nccs2)cc1	aSyn 5UTR act -87.4
COc1cc2c(cc1OC)-c1cc(NC3CCCCCCC3)nc(=O)n1CC2	none
Oc1ccccc1/C=N/N1CCN(c2ccccn2)CC1	aSyn 5UTR act -115
COc1ncccc1-c1nnn(-c2ccc(C)cc2)n1	aSyn 5UTR act -161
O=C(N/N=C\c1ccc2c(c1)OCO2)c1ccco1	aSyn 5UTR act -102
CCC/C(=N\NC(=O)c1csc(C)c1C)c1cccs1	aSyn 5UTR act -109
Cc1ccsc1/C=N/NC(=O)c1cccs1	aSyn 5UTR act -109
N/C(=N\OC(=O)/C=C/c1ccccc1Cl)c1ccncc1	aSyn 5UTR act -126
CCc1c(C(=O)N/N=C/c2ccc(OCc3ccc(F)cc3)c(OC)c2)nnn1-c1nonc1N	aSyn 5UTR act -128
COC(=O)C1=C(CN2CCCc3ccccc32)NC(=O)NC1c1ccc(F)cc1 (stereo not given)	none
O=C(Oc1oc(-c2ccco2)nc1C=Nc1ccc(Cl)cc1)c1ccco1	aSyn 5UTR act -170.2
CCN(CC)S(=O)(=O)c1cccc(C(=O)Nc2ccc(Cl)cn2)c1	aSyn 5UTR act -76
Cc1ccc(-n2ncc3c(SCc4cccc(C)c4)ncnc32)cc1	aSyn 5UTR act -90
O=C(CCSc1ccccn1)Nc1ccc(Br)cc1	aSyn 5UTR act -153
O=C(CSc1nnnn1-c1ccc(Cl)cc1)NC(=O)Nc1ccc2c(c1)OCCO2	aSyn 5UTR act -184
COc1cccc(CN(C)C(=O)CCc2nnc(-c3ccsc3)o2)c1	aSyn 5UTR act -80
O=C1NC(=Nc2ccccc2)S/C1=C\c1cccs1	aSyn 5UTR act -92
CCOc1ccccc1NC(=O)C(OC(=O)c1ccc(O)cc1)c1ccccc1 (stereo not given)	aSyn 5UTR act -61.7
O=c1[nH]c2ccccc2nc1/C=C/c1ccc(F)cc1	aSyn 5UTR act -139
Cc1cc(C(=O)Cn2cnc3ccccc3c2=O)c(C)n1C1CC1	aSyn 5UTR act -109
COc1ccc(NCc2nnc(SCC(=O)Nc3cc(C)cc(C)c3)o2)cc1	aSyn 5UTR act -65
COCc1nc2oc3ccccc3c(=O)c2cc1C(=O)OC	aSyn 5UTR act -89
O=C(/C=C/c1cccc2ccccc12)N1CCOCC1	aSyn 5UTR act -62.9
CCC(C)OC(=O)c1[nH]c2c(c1C)C(=O)CC(c1ccc(N(C)C)cc1)C2 (stereo not given)	aSyn 5UTR act -92
S=C(Nc1ccccc1)N1N=CCC1c1ccccc1 (stereo not given)	aSyn 5UTR act -153
O=C(CCc1ccccc1)Nc1ccc(Cl)cn1	aSyn 5UTR act -313.6
N#C/C(=C\c1ccc(OCC(N)=O)cc1)c1ccccc1	aSyn 5UTR act -154
CC(C)Oc1ccc(C(=O)Nc2ncn[nH]2)cc1	aSyn 5UTR act -65
N#CCC(=O)N/N=C\c1ccccc1OC/C=C/c1ccccc1	aSyn 5UTR act -165.6
O=C(Nc1ccccc1)NC1CCCCCCC1	aSyn 5UTR act -106
O=C(Cn1cnc2ccccc2c1=O)Nc1ccc2c(c1)OCO2	aSyn 5UTR act -120
Clc1ccc(-c2cn3cccnc3n2)cc1Cl	aSyn 5UTR act -193.3
O=C(Cc1ccc(Br)cc1)Nc1ncc([N+](=O)[O-])s1	aSyn 5UTR act -104.6
O=C(Cn1nnc(-c2ccccc2)n1)N1CCCCC1	aSyn 5UTR act -70.3
COC(=O)c1sc(Nc2ccccc2)nc1C	aSyn 5UTR act -157
Cc1ccc(OC(=O)c2sc3ncn(C)c(=O)c3c2C)cc1	aSyn 5UTR act -120
COC(=O)c1ccnc(SCC(=O)c2ccccc2)c1	aSyn 5UTR act -117.5
CCOC(=O)c1cc2c(=O)c3ccccc3oc2nc1C	aSyn 5UTR act -153
COc1ccc(-c2csc(-n3ncc(C(=O)O)c3C(F)(F)F)n2)cc1	aSyn 5UTR act -76.3
O=C(Nc1ccc2cccnc2c1)c1ccc(Br)cc1	aSyn 5UTR act -64.6
Cc1nc2c(cc(Oc3ccc(S(=O)(=O)N4CCOCC4)cn3)c3ccsc32)s1	aSyn 5UTR act -89
Cc1cc(C(=O)C(C)Sc2cccc[n+]2[O-])c(C)n1-c1ccc(Cl)cc1 (stereo not given)	aSyn 5UTR act -82
Cc1cc(C(=O)CSc2nnc(N)s2)c(C)n1Cc1cccs1	none
CS(=O)(=O)NCc1ccc(C(=O)NCCOc2ccccc2)cc1	aSyn 5UTR act -120
O=C(Nc1ccc2nn(-c3ccccc3)nc2c1)c1ccco1	aSyn 5UTR act -255.4
O=C(NCC1CCCO1)c1ccc2c3n(nc2c1)-c1ccccc1CO3 (stereo not given)	aSyn 5UTR act -103
O=[N+]([O-])c1ccc(C23CC4CC(CC(O)(C4)C2)C3)cc1	aSyn 5UTR act -87.3
Clc1ccc(SCc2cc(-c3ccccc3)on2)cc1	aSyn 5UTR act -75
O=C1NCCN/C1=C\C(=O)c1ccc(Br)cc1	aSyn 5UTR act -120
Cc1ccc(N=Nc2c(N)n[nH]c2N)cc1	aSyn 5UTR act -93
CCOc1ccc2[nH]c(C(=O)N/N=C/c3ccccc3OC)cc2c1	aSyn 5UTR act -116
CS(=O)(=O)c1nc(-c2ccco2)cc(C(F)(F)F)n1	aSyn 5UTR act -75.6
O=C(COC(=O)c1cccc([N+](=O)[O-])c1)c1ccc(OCc2ccccc2)cc1	aSyn 5UTR act -75
Cc1sc(=NC(=O)c2ccco2)n(C)c1-c1ccc(F)cc1	aSyn 5UTR act -113
Cc1ccc(Cn2c(CCNc3nc(-c4ccc(Cl)c([N+](=O)[O-])c4)cs3)nc3cc(Cl)c(Cl)cc32)cc1	aSyn 5UTR act -78
